Records with an inconclusive call do not appear. Activity calls are given as the source filed them. Unless noted, calls follow the shape of the dose curve; as a rule, active = well fitted curve in the direction sought with a large enough effect in the repeat runs; inconclusive = weak or mixed curves; inactive = no such curve, though single readings can be large; an effect the other way counts as inactive or inconclusive.
Tests used:
[1] = A CellTox Green Cytotoxicity Assay to monitor cytotoxicity in HEK293 cells - 32 hour (AID 1224881); also: nearly all actives have a fitted effect of over 40% in size
Procedure, shortened: (§1)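 Dead-cell fluorescence measured kinetically: asymmetric cyanine dye, HEK293, 600 cells/well, 5 h settle, 23 nL cpd/DMSO, 37 C, reads 0–40 h every 8 h.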

[2] = A CellTox Green Cytotoxicity Assay to monitor cytotoxicity in HepG2 cells - 0 hour (AID 1224882); also: nearly all actives have a fitted effect of over 35% in size
Procedure, shortened: (§2)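 First, HepG2 cells (600/well) mixed with reagent were plated; second, after 5 h at 37 C they received compounds via pintool; third, fluorescence was measured at 0 h through 40 h at 8 h intervals.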

[3] = A CellTox Green Cytotoxicity Assay to monitor cytotoxicity in HepG2 cells - 32 hour (AID 1224883); also: nearly all actives have a fitted effect of over 50% in size
Procedure, shortened: as §2

[4] = A CellTox Green Cytotoxicity Assay to monitor cytotoxicity in HEK293 cells - 8 hour (AID 1224884); also: nearly all actives have a fitted effect of over 35% in size
Procedure, shortened: as §1

[5] = qHTS RealTime-Glo MT Cell Viability Assay in HepG2 cells - 16 hour (AID 1224885); also: nearly all actives have a fitted effect of over 50% in size
Procedure, shortened: (§3)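 HepG2 cells (600/well) were dispensed with RealTime-Glo reagents, incubated 5 h at 37 °C, then treated with compounds in DMSO for up to 40 h. Nonlytic NanoLuc luminescence reflecting viable cells was read at each stated time point.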

[6] = qHTS RealTime-Glo MT Cell Viability Assay in HEK293 cells - 24 hour (AID 1224886); also: top concentration of the series differs between compounds; nearly all actives have a fitted effect of over 50% in size
Procedure, shortened: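 HEK293 cells seeded with NanoLuc/prosubstrate reagent, rested 5 h at 37 C, then dosed and kept at 37 C up to 40 h. Nonlytic real-time luminescence from viable cells read at 0, 8, 16, 24, 32 and 40 h.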

[7] = qHTS RealTime-Glo MT Cell Viability Assay in HEK293 cells - 8 hour (AID 1224887); also: top concentration of the series differs between compounds; nearly all actives have a fitted effect of over 50% in size
Procedure, shortened: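 600 HEK293 cells per well, dispensed already mixed with RealTime-Glo MT reagents. Compound dosing came 5 h later. The same wells were read for luminescence at 0, 8, 16, 24, 32 and 40 h of exposure at 37 C.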

[8] = A CellTox Green Cytotoxicity Assay to monitor cytotoxicity in HEK293 cells - 16 hour (AID 1224888); also: nearly all actives have a fitted effect of over 35% in size
Procedure, shortened: as §1

[9] = qHTS RealTime-Glo MT Cell Viability Assay in HepG2 cells - 0 hour (AID 1224889); also: nearly all actives have a fitted effect of over 50% in size
Procedure, shortened: as §3

[10] = A CellTox Green Cytotoxicity Assay to monitor cytotoxicity in HepG2 cells - 8 hour (AID 1224890); also: nearly all actives have a fitted effect of over 45% in size
Procedure, shortened: as §2

[11] = qHTS assay to identify small molecule antagonists of the estrogen receptor alpha (ER-alpha) signaling pathway using the BG1 cell line in the presence of 0.1 nM 17-beta-estradiol - cell viability counter screen (AID 1259241); also: nearly all actives have a fitted effect of over 40% in size
Procedure, shortened: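 Following 5 days in phenol red-free medium with charcoal-stripped serum, VM7Luc4E2 cells received test compounds alongside 0.1 nM 17beta-estradiol (final) at 37C for 22 hr. Live cells were then quantified via protease-substrate fluorescence.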

[12] = qHTS assay to identify small molecule antagonists of the androgen receptor (AR) signaling pathway using the MDA cell line in the presence of 0.5 nM R1881 - cell viability counter screen (AID 1259242); also: nearly all actives have a fitted effect of over 45% in size
Procedure, shortened: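 qHTS format. MDA-kb2 (MMTV-luc, AR/GR responsive) + cpd + 0.5 nM R1881 final, 16 hr 37C/0% CO2 → CellTiter-Fluor 30 min → fluorescence intensity.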

[13] = qHTS assay to identify small molecule phospholipidosis (PLD) inducers (AID 1259344; active = well fitted curve in the direction sought with a large enough effect; an effect the other way counts as inactive or inconclusive)
Procedure, shortened: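 Cells (HepG2, 900 per well) attach for 4 h, receive LipidTOX Red and compound together, incubate 24 h at 37 C, are fixed 30 min with paraformaldehyde/Hoechst, then imaged at one site per well.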

[14] = qHTS assay to identify small molecule HDAC inhibitors (AID 1259364);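 also: wild-type HCT-116 cells with endogenous class I/II HDAC activity; top concentration of the series differs between compounds; nearly all actives have a fitted effect of over 45% in size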
Procedure, shortened: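 Quantitative high-throughput format: overnight-seeded HCT-116 cells got compounds for 2 hr at 37C; HDAC-Glo I/II reagent added, 30 min RT, luminescence measured.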

[15] = qHTS assay to identify small molecule HDAC inhibitors - cell viability counter screen (AID 1259365)
Procedure, shortened: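 HCT-116 wild-type, overnight attachment; 2hr drug exposure, 37C; CellTiter-Glo luminescent ATP readout after 30min RT.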

[16] = qHTS assay to identify small molecule agonists of the sonic hedgehog signaling (Shh) pathway - cell viability counter screen (AID 1259366); also: nearly all actives have a fitted effect of over 50% in size
Procedure, shortened: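 Compounds in DMSO were pin-transferred onto 3T3 Gli1-Luc cells that had settled 4hr; plates then stood 24hr at 37C and 5% CO2. One hour before the end, CellTiter-Fluor was added and fluorescence recorded.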

[17] = qHTS assay to identify small molecule antagonists of the sonic hedgehog signaling (Shh) pathway - cell viability counter screen (AID 1259367); also: nearly all actives have a fitted effect of over 55% in size
Procedure, shortened: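 Cytotoxicity was assessed in parallel with Shh reporter activity by measuring live-cell protease fluorescence (CellTiter-Fluor) in NIH/3T3 cells stably carrying Gli1-Luc, treated with compound under conditioned medium stimulation for 23 hr plus 1 hr reagent incubation.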

[18] = qHTS assay to identify small molecule agonists of the sonic hedgehog signaling (Shh) pathway (AID 1259368; calls by dose curve;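 also: NIH/3T3-derived 3T3Gli1-Luc cells carrying a stable Gli1-driven firefly luciferase reporter; series mostly up to about 92 µM; nearly all actives have a fitted effect of over 15% in size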)
Procedure, shortened: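 Quantitative high-throughput format using a Gli1-driven firefly luciferase reporter line derived from NIH/3T3 cells. After a 24 hr compound treatment at 37 C and 5% CO2, luminescence reported Gli1 response element activity.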

[19] = biological target: Androgen receptor (Homo sapiens) (UniProt P10275); assay: qHTS assay to identify small molecule antagonists of the androgen receptor (AR) signaling pathway using the MDA cell line in the presence of 0.5 nM R1881 (AID 1259243); also: nearly all actives have a fitted effect of over 50% in size
Procedure, shortened: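 Antagonist mode quantitative HTS in MDA-kb2 MMTV-luciferase cells, agonist R1881 at 0.5 nM final, 16 hr exposure at 37C and 0% CO2, luminescent detection.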

[20] = biological target: Estrogen receptor (Homo sapiens) (UniProt P03372); assay: qHTS assay to identify small molecule antagonists of the estrogen receptor alpha (ER-alpha) signaling pathway using the BG1 cell line in the presence of 0.1 nM 17-beta-estradiol (AID 1259244); also: nearly all actives have a fitted effect of over 50% in size
Procedure, shortened: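 Reporter is a stably transfected luciferase under four estrogen responsive elements in VM7Luc4E2 cells expressing native full-length ER-alpha; inhibition of 0.1 nM (final) 17beta-estradiol-driven signal over 22 h is read by luminescence.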

Measured: Potency

Sequence of Estrogen receptor (Homo sapiens) (P03372 whole entry, looked up): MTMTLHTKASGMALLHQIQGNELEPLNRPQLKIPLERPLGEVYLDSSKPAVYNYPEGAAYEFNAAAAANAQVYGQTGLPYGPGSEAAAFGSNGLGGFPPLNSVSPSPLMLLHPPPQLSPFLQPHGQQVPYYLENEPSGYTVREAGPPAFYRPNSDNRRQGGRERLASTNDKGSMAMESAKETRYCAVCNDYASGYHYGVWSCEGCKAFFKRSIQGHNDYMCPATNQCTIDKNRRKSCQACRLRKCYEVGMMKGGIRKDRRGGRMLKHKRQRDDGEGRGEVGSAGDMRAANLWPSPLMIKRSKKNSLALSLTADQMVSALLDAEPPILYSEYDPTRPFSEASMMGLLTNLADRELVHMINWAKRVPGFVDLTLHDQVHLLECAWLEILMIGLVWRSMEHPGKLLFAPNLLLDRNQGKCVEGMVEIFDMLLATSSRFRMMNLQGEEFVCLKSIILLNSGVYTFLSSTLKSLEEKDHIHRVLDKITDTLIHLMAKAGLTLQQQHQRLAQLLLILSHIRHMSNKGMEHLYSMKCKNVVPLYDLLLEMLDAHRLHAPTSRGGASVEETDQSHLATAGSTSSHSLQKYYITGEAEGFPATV
Sequence of Androgen receptor (Homo sapiens) (P10275 whole entry, looked up): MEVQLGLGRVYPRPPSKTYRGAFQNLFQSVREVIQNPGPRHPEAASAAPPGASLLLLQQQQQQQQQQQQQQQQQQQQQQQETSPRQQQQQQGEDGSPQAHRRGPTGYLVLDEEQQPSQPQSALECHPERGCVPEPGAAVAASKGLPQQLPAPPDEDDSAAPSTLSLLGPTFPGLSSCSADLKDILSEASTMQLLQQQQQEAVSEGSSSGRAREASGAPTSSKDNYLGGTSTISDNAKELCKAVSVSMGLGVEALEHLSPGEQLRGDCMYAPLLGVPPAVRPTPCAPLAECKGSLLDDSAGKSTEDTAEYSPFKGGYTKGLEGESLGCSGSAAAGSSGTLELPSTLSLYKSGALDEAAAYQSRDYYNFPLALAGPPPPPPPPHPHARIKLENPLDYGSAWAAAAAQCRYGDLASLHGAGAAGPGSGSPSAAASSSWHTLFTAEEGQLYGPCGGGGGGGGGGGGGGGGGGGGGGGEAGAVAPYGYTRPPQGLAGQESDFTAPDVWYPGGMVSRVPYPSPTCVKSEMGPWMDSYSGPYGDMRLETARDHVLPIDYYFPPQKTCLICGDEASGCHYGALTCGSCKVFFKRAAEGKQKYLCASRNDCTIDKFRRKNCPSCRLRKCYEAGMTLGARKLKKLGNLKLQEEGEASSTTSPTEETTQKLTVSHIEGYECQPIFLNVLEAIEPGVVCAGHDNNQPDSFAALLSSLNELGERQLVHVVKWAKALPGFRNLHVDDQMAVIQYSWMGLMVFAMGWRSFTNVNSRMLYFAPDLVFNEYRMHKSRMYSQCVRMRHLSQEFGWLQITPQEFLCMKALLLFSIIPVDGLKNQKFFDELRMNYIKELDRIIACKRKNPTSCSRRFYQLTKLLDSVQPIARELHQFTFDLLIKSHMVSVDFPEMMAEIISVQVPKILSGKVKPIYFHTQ

COc1cccc(OC)c1C(=O)N[C@@H]1C(=O)N2[C@@H]1SC(C)(C)[C@@H]2C(=O)O
not listed: [19] | [20]
inactive: all other assays above

CCOC(=O)C(=O)CCCCCCl
not listed: [13]
inactive: all other assays above

CC[N+](C)(CC)CCOC(=O)C1c2ccccc2Oc2ccccc21
not listed: [19] | [20]
inactive: all other assays above

C=C(C)C(=O)OCC1CCCO1 (stereo unspecified)
not listed: [13] | [18] | [19] | [20]
inactive: all other assays above

CC(C)(C)C(=O)c1ccccc1
not listed: [13] | [18] | [19]
inactive: all other assays above

CCOC(=O)COc1cc(-n2ncc(C(F)(F)F)c(C)c2=O)c(F)cc1Cl
not listed: [13]
inactive: all other assays above

CC(=O)N1C[C@H](O)C[C@H]1C(=O)O
inactive: all assays above

O=C(O)CNC(=O)c1ccccc1
not listed: [16] | [19] | [20]
inactive: all other assays above

CCCCN(CCC(=O)OCC)C(C)=O
not listed: [13] | [19]
inactive: all other assays above

O=S(=O)(O)c1cccc(S(=O)(=O)O)c1
not listed: [13]
inactive: all other assays above

CCOC(=O)c1cnc2c(cnn2CC)c1NN=C(C)C
not listed: [19]
inactive: all other assays above

CC(=O)N[C@H]1[C@H]([C@H](O)[C@H](O)CO)OC(C(=O)O)=C[C@@H]1N=C(N)N
inactive: all assays above

CN(C)C(=O)Oc1cccc([N+](C)(C)C)c1
not listed: [19]
inactive: all other assays above

CC(=O)c1ccccc1[N+](=O)[O-]
not listed: [13] | [14] | [19]
inactive: all other assays above

From PubChem BioAssay (Tox21)
